Inconclusive results are not listed. Active and inactive are the calls of the source. Calls follow the shape of the dose curve; as a rule, active = well fitted inhibition curve with a large enough effect; inconclusive = small, poorly fitted or top-dose-only effect; inactive = no such curve, though single readings can be large or run the other way.
Potency is read from the fitted curve at half-maximal effect.

This test can be described thus: Primary qHTS for inhibitors of nuclear receptor binding SET domain protein 2 (NSD2) in an RCH-ACV wild type WT cells (2C) (AID 1645877). Also: nearly all actives have a fitted effect of over 70% in size. The conditions noted are these: RCH-ACV (leukaemia line) NSD2 WT (2C) viability, CellTiter-Glo, 72 h; series mostly up to 44.9 µM.
As for `Cc1c(CN2CCN(C(=O)[C@H](C)O)CC2)sc2c(N3CCOCC3)nc(-c3cnc(N)nc3)nc12`, the Potency is 0.0742 µM (active).

As for `Cc1cc(C)c(S(=O)(=O)N(CCc2cccc(Br)c2)Cc2ccc(-c3cccc(S(C)(=O)=O)c3)cc2)c(C)c1`, the Potency result is “inactive”.

For `CN(CCOc1ccc(C[C@H](Nc2ccccc2C(=O)c2ccccc2)C(=O)O)cc1)c1ccccn1`, the Potency entry is “inactive”.

Take `CC(=O)N1c2ccc(-c3ccc(C(=O)O)cc3)cc2[C@H](Nc2ccc(Cl)cc2)C[C@@H]1C`: the Potency is 0.0934 µM (active).

Take `COC1=C(OC)C(=O)C(C/C=C(\C)CC/C=C(\C)CC/C=C(\C)CC/C=C(/C)CC/C=C(\C)CC/C=C(\C)CC/C=C(\C)CC/C=C(\C)CC/C=C(\C)CCC=C(C)C)=C(C)C1=O`: the Potency result was “inactive”.

As for `Cc1ccc(-n2c(C)cc(-c3nnc4n3CCCCC4)c2C)cc1`, the Potency was 18.6 µM (active).

For `CS(=O)(=O)c1ccc(-c2cnc(NCc3ccco3)n3cnnc23)cc1`, the Potency entry was “inactive”.

For the compound `COc1nc(N)nc2c1ncn2C1OC(CO)C(O)C1O` (stereo not drawn), the Potency is 4.68 µM (active).

For the compound `C/C(=N\NC(=O)c1cccc(S(=O)(=O)N2CCOCC2)c1)c1cc(Cl)ccc1O`, the Potency is 2.09 µM (active).

Take `CNc1nc(-c2ccc3c(N)n[nH]c3c2)cc(N2C[C@@H](C(=O)NC3CCCCC3)CC[C@H]2C)n1`: the Potency is 0.833 µM (active).

As to `Cn1cc(/C=C2\C(=O)Nc3cccnc32)c2ccccc21`, the Potency is 8.33 µM (active).

As to `C[C@@H]1CC(=O)Nc2cccc(-c3cnn(C(C)(C)C)c3)c2N1`, the Potency is 5.9 µM (active).

On to `O=C(CCCc1ccc2cccnc2n1)NCc1cc(-c2ccc(F)c(C(F)(F)F)c2)no1`, for which the Potency result is “inactive”.
